Out of some 330,000 compounds screened, about 80 (0.02%) were called active. This is one part of a sample in which actives are shown more often than they occur. Calls follow the shape of the dose curve; as a rule, active = well fitted activation curve with a large enough effect; inconclusive = small, poorly fitted or top-dose-only effect; inactive = flat fitted curve, though single readings scatter.
Molecular target: Beta-2 adrenergic receptor (Homo sapiens) (UniProt P07550)
Assay: qHTS assay of beta-arrestin-biased ligands of beta2-adrenergic receptor; also: nearly all actives have a fitted effect of over 65% in size
Conditions: beta-arrestin recruitment to beta2AR, cell-based reporter; series mostly up to 46.1 µM
In short: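 Agonism was measured as beta-arrestin recruitment to recombinant beta2-AR, releasing tTA to drive luciferase. Cells were exposed for 18 hr at 37 degrees C to a series up to 46 microM. %Activity from corrected luminescence gave concentration-response curves.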

Sequence of Beta-2 adrenergic receptor (Homo sapiens) (P07550 whole entry, looked up): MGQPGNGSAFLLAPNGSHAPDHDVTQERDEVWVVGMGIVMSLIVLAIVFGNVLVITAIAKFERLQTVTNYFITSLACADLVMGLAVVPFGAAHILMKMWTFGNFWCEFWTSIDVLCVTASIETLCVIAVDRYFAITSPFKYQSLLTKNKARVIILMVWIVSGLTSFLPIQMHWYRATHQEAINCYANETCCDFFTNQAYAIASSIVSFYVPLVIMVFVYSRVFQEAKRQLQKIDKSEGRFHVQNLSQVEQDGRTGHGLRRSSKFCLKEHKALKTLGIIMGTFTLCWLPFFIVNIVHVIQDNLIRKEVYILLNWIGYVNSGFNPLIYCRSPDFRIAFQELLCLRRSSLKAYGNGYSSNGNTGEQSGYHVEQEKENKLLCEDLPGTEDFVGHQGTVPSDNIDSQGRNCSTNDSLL

Potency, inactive:
COc1ccc2c(-c3ccccc3)cc(SCC(=O)N(C)C3CCS(=O)(=O)C3)nc2c1 (configuration not stated)
COC(=O)c1sc(SC)c(S(=O)(=O)C(C)C)c1N/N=C(\C#N)S(=O)(=O)c1ccccn1
CCN(CC)Cc1csc2ccc(Br)cc12
CC(=O)n1c(C=Nc2ccccc2)c(O)c2ccccc21
CCOc1ccc(N(CC(=O)NCCc2ccc(F)cc2)S(=O)(=O)c2ccccc2)cc1
Cc1nc2scc(-c3cccs3)c2c(=O)n1N
COc1ccc(S(=O)(=O)N(C)C[C@H]2Oc3ccc(NS(=O)(=O)c4cccs4)cc3CC(=O)N([C@H](C)CO)C[C@H]2C)cc1
CC(OC(=O)CNS(=O)(=O)/C=C/c1ccccc1)C(=O)Nc1ccc(S(=O)(=O)N2CCCC2)cc1 (configuration not stated)
CCOC(=O)N1CCN(S(=O)(=O)N2CCCC(C(=O)NCCCN3CCC(C)CC3)C2)CC1 (configuration not stated)
CSc1nnc(C2CCCN(CC(=O)Nc3ccccc3N3CCOCC3)C2)n1C(C)C (configuration not stated)
CC1Cc2ccccc2N1C(=O)Cn1cnc2ccccc2c1=O (configuration not stated)
[O-][N+]12CCCCC1CCCC2CO (configuration not stated)
CN(CC(=O)Nc1ccc(F)c(F)c1F)C(=O)Cn1cnc2c1c(=O)n(C)c(=O)n2C
Cc1ccc(S(=O)(=O)N2CCN(C(=O)CCC(=O)NC3CCCc4ccccc43)CC2)cc1 (configuration not stated)
COc1ccc(Cn2c(-c3ccc(Cl)cc3)c[n+]3ccccc23)cc1
Cc1ccccc1CCNC(=O)C1CCC(=O)N(Cc2ccc(Cl)cc2)C1 (configuration not stated)
CC1CC(c2ccccc2)n2nc(NC(=O)c3cccs3)nc2N1 (configuration not stated)
CC1CC1C(=O)OCC(=O)Nc1cccc(F)c1 (configuration not stated)
OC(COCC1COc2ccccc2O1)CN1CCN(c2ccc(F)cc2)CC1 (configuration not stated)
CCN(CC(=O)Nc1ccccc1C(F)(F)F)C(=O)CSCc1c(C)noc1C
COC(=O)c1sc(NC(=O)COC(=O)C2CCC2)c(C(=O)OC)c1C
Cc1cc(NC(=O)CSc2nccn2-c2ccc([N+](=O)[O-])cc2)no1
c1ccc(-c2cnc(CN3CCN(c4ccccc4)CC3)o2)cc1
COc1ccc(CC(=O)NCc2nnc(SCC(=O)Nc3ncc(C)s3)n2C)cc1
CCOC(=O)C1=C(c2ccccc2)N=C2SCC(=O)N2C1c1ccc(O)c(OC)c1 (configuration not stated)
COC(=O)c1cccc(NC(=O)CN2CCC(NC(=O)c3cc(OC)c(OC)c(OC)c3)CC2)c1
C=CCn1c(SCC(=O)NC23CC4CC(CC(C4)C2)C3)nc(O)cc1=O
N#C/C(=C\c1cccnc1)C(=O)Nc1ccc(SC(F)F)cc1
O=C(Cc1ccc(Cl)cc1)NC(=S)Nc1ccccc1O
CCOC(=O)c1sc(N)c(C#N)c1COC(=O)C1=COCCO1
COc1ccc(NC(=O)Cn2c(-c3ccc(OC)cc3)cn(-c3ccc(C)cc3)c2=O)cc1
Cc1ccccc1NC(=O)C(C)OC(=O)CCC(=O)N(CC(C)C)c1c(N)n(CC(C)C)c(=O)[nH]c1=O (configuration not stated)
O=C(Nc1c(-c2ccccc2)nc2c(Br)cc(Br)cn12)c1ccco1
O=C(COc1ccccc1Cl)Nc1ccc(C(=O)c2ccc(C(=O)O)cc2)cc1
CCCOC1CCCN(C(=O)c2cc(COc3cncc(Cl)c3)on2)C1 (configuration not stated)
Cc1ccc(C(=O)N2CC(=O)Nc3ccc(F)cc3C2c2ccc(F)cc2)cc1 (configuration not stated)
COC(=O)C(C)n1cnc2c(nnn2-c2ccc(F)cc2)c1=O (configuration not stated)
Cc1ccsc1C(=O)OCC(=O)NCCc1ccccc1
COc1ccc(CNC(=O)C(C)NCc2ccccc2Cl)cc1 (configuration not stated)
O=C(NCc1ccccc1)C1CCCN(c2nc3ccsc3c(=O)s2)C1 (configuration not stated)
CC(C)OCCCNC(=O)c1ccc(C2SCC(=O)N2Cc2ccco2)cc1 (configuration not stated)
COc1cc(NC(=O)c2ccc(-c3csc(C)n3)cc2)c(OC)cc1Cl
